# Results published in PubChem BioAssay (NCI).
# Compounds without any hit were thinned out: in the full panel of roughly 83,000, 20% have a hit.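 Negative percent growth values reflect cell death: -40 means 40% of the cells present at the start died, and -100 means all died.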 Active and inactive are the calls of the source.
# Test system: SW-620 colon
# Assay: NCI-60 one-dose screen, 48 h (100 = growth as untreated, 0 = no growth, -100 = all killed)
# Details: 10 µM unless noted
# Protocol: Growth inhibition of the SW-620 human tumor cell line is measured as a screen for anti-cancer activity. Cells are grown in 96 well plates and exposed to the test compound for 48 hours. Compounds are tested at a single concentration, which is 10^-5 M for most compounds. The reported endpoint is percent growth (GI% or GIPRCNT), where numbers from 0 - 100% represent growth inhibition, and numbers from -100% - 0 represent cell death. For example, a value of 40 represents 60% growth inhibition. A value of 0 means no net growth occurred over the course of the experiment. A value of -40 indicates 40% of cells at the beginning of the experiment died by the end of the experiment. A value of -100 means all cells are dead at the end of the experiment.
# NCI-60 Human Tumor Cell Lines Screen was performed using the standard one-dose NCI protocol, which is described in more detail at https://dtp.cancer.gov/discovery_development/nci-60/default.htm.
# Compounds with GIPRCNT values below 10 were considered active. Activity score was based on GIPRCNT using the following formula: […]
# Score is 0 for GIPRCNT values of 100 or above, 50 for GIPRCNT values of 0, and 100 for GIPRCNT values of -100.
row,Compound,growth
1,CCOC(=O)C(C#N)=C1CCN(C)CC1,97.2% (inactive)
2,Cc1[nH]n(-c2ccccc2)c(=O)c1C=NC(=S)C(N)=S,104% (inactive)
3,O=C(O)C1CCCN1C(=O)OCc1ccccc1 (stereo not given),111% (inactive)
4,Oc1cccnc1CN1CCCC1,105% (inactive)
5,C=C(OC(C)=O)c1ccccc1,97.4% (inactive)
6,CCCCc1ccc2nc(NC(=O)OC)[nH]c2c1,14.4% (inactive)
7,CC(=O)c1cccc(NS(=O)(=O)c2ccc(C)cc2)c1,43.3% (inactive)
8,Nc1ccc2ccccc2c1-c1c(N)ccc2ccccc12,24.3% (inactive)
9,CCOc1ccncc1[N+](=O)[O-],101% (inactive)
10,Oc1ccc2ccccc2c1CN1CCOCC1,113% (inactive)
11,CC(C)(C)NCCC(O)c1cc(C(F)(F)F)nc2c(C(F)(F)F)cccc12 (stereo not given),89.6% (inactive)
12,S=CN1CCCCC1,105% (inactive)
13,O=C1C=C[C@H](O)[C@@]2(CO)O[C@@H]12,13.9% (inactive)
14,C1=NCCc2ccccc21,98.5% (inactive)
15,OCC(O)COc1ccc(Cl)cc1Cl (stereo not given),114% (inactive)
16,O=C(Nc1cccc(Cl)c1)c1ccc(Cl)cc1Cl,92.7% (inactive)
17,Cc1ccc(S(=O)(=O)NC(=O)NCCSSCCNC(=O)NS(=O)(=O)c2ccc(C)cc2)cc1,98.3% (inactive)
18,COC(=O)c1ccccc1C(=O)c1c(C)cc(C)cc1C,93.2% (inactive)
19,CC(O)C(F)(F)C(F)(F)C(F)(F)F (stereo not given),101% (inactive)
20,CCOc1ccc(NC(=S)N2CCC(CCCC3CCN(C(=S)Nc4ccc(OCC)cc4)CC3)CC2)cc1,98.3% (inactive)

row,Compound,growth
1,CCOC(=O)c1cc(Cl)c(O)c(Cl)c1,109% (inactive)
2,COC(=O)C1(CC(C)=O)NC(=S)NC(=O)C1C#N (stereo not given),102% (inactive)
3,Cc1cc(C(=O)c2ccccc2)cc(C)c1O,97.4% (inactive)
4,O=Cc1ccc(F)cc1,92.8% (inactive)
5,CSc1nsc(N)n1,92.9% (inactive)
6,O=C1C=Cc2ccccc2/C1=C/c1[nH]c(=O)[nH]c1O,22% (inactive)
7,CC(=O)[C@@]1(O)CC[C@H]2[C@@H]3CC[C@@H]4CC(=O)CC[C@]4(C)[C@H]3[C@@H](O)C[C@@]21C,100% (inactive)
8,NC(CCl)=NCC12CC3CC(CC(C3)C1)C2,3.96% (active)
9,CCOS(=O)(=O)c1ccc([N+](=O)[O-])cc1,119% (inactive)
10,O=S(=O)(O)c1cccc2cccnc12,94.6% (inactive)
11,OC(CCN1CCCCC1)(c1ccccc1)c1ccccc1,107% (inactive)
12,O=Cc1ccc(O)c(O)c1,113% (inactive)
13,NC(=S)N/N=C/c1ccc(Cl)cc1,113% (inactive)
14,N#CC1(O)CCCCC1,110% (inactive)
15,Cc1cc2nc(C)c(C)nc2cc1C,111% (inactive)
16,C=CC(=O)OC1CCC(C(C)(C)CC)CC1 (stereo not given),107% (inactive)
17,C=CCC(OC(C)=O)c1ccc(OC)c(OC)c1 (stereo not given),98% (inactive)
18,Cc1[nH]c(=S)[nH]c(=O)c1C,109% (inactive)
19,CCOC(C=O)OCC,108% (inactive)
20,O=S(=O)(O)C(C(I)I)S(=O)(=O)O,105% (inactive)
